GCN5L2 inh: GCN5L2 (KAT2A) acetyltransferase inhibition | Q92830 | GCN5L2 HAT assay, ThioGlo1 CoA-SH fluorescence | Potency, µM (doses to about 58.9 µM), hits mostly inhibitors | 390,000 tested, 0.21% active
Target sequence (Q92830 whole entry, looked up): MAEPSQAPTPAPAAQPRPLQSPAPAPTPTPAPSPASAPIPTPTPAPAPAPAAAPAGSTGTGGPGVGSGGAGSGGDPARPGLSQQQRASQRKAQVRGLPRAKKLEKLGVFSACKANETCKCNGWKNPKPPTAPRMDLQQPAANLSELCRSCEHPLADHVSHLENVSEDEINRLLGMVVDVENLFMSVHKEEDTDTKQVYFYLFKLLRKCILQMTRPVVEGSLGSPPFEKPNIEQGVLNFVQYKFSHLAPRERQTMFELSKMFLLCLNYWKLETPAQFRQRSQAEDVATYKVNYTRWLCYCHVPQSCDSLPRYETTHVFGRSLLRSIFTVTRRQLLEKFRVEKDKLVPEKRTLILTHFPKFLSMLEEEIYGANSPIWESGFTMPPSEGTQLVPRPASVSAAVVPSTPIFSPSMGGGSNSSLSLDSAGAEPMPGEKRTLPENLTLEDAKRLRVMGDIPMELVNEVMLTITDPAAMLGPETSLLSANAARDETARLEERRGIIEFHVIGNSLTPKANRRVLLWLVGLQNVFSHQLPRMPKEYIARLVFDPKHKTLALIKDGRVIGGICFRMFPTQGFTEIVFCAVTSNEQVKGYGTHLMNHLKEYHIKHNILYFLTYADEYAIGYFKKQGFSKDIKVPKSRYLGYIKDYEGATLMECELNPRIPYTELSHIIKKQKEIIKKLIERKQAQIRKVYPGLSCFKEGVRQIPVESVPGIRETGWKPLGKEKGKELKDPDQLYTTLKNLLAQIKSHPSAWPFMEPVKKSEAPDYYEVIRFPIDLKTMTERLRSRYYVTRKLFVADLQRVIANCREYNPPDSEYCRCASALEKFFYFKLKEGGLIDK
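ThioGlo1-coupled HAT assay: 20nM GCN5L2, 70uM acetyl-CoA, 75uM H3(1-25) peptide, pH 7.5. Fluorescence read at 340/540nm at start and after 20 min at room temperature.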
Mito fusion act: blocks mitochondrial division or promotes mitochondrial fusion | AID 485298 | Potency, µM (series often up to 46.1 µM), usual class: activators | 320,000 tested, 0.23% active | S. cerevisiae fusion-defective mutant growth rescue, CellTiterGlo 48 h; further: nearly all actives have a fitted effect of over 45% in size
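Temperature-sensitive fusion-defective S. cerevisiae (e.g. fzo1-1, mgm1-5) were grown with compound in YPEG medium (3% ethanol, 3% glycerol) for 48 hours at 37C. Growth rescue was measured as viability by CellTiterGlo luminescence after 10 minutes at ambient.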
VDR inh: blocks the human vitamin D receptor. VDR-SRC2-3 peptide fluorescence polarization, 2 h. 400,000 tested, 0.93% active. P11473. Potency, µM, most hits filed as inhibitors
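Inhibition of the VDR/SRC2-3 peptide interaction is quantified by fluorescence polarization. Compounds (23 nl, pintool) incubate with the reagents for 2 hours at ambient room temperature.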
PLK1 PBD inh: PLK1 (human) polo-box domain binding inhibition. P53350. Plk1 PBD binding of FITC phosphopeptide, fluorescence polarization. Potency, µM, hits mostly inhibitors. 360,000 tested, 2.8% active. AID 720504; further: series mostly up to about 57 µM; nearly all actives have a fitted effect of over 65% in size
PKM2 activator: PKM2 (human) enzyme activation. 260,000 tested, 0.34% active. Potency, µM (highest dose often 57.5 µM), usual class: activators. P14618. purified PKM2, Kinase-Glo ATP luminescence, activation; response scale: 0% is enzyme alone, no compound; further: nearly all actives have a fitted effect of over 55% in size
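ATP formation by purified human PK-M2, quantified via coupled luciferase luminescence after 1 h at room temperature with 0.1 mM ADP and 0.5 mM PEP final.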
GLS inh: inhibitors of human glutaminase (GLS); 410,000 tested, 0.21% active; Potency, µM (doses to about 45.5 µM), actives largely listed as inhibitors; GLS enzymatic activity, qHTS titration
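Read-out is an Amplex red fluorescence increase coupled through glutamate oxidase and HRP, measured before and after 30 min room-temperature incubation. hKGA is in 45 mM KH2PO4 (pH 8.2) with 0.02% Tween-20; glutamine added as 1mM solution.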
Hits are given with their value; 0 = inactive; ? = inconclusive; - = no result given; [ ] = dose if it differs, or a comment. Compounds with a hit are over-represented: about 3.4% of the library has one in this group of screens. The call rests on the fitted dose curve; in most records, active means well fitted curve in the direction sought with a large enough effect; inconclusive means small, poorly fitted or top-dose-only effect, or another doubt; inactive means no such curve, though single readings can be large; an effect the other way counts as inactive or inconclusive.

SMILES	GCN5L2 inh	Mito fusion act	VDR inh	PLK1 PBD inh	PKM2 activator	GLS inh
Cc1nc(C(=O)N2CCC(n3nccc3NC(=O)Nc3ccccc3Cl)CC2)cs1	0	0	0	0	-	0
CCS(=O)(=O)c1ccc(N=Nc2ccc(O)c3ncccc23)c(OC)c1	0	0	0	0	0	0
CCC(C(=O)N1CCN(c2ncccn2)CC1)c1ccccc1 (stereo unspecified)	0	0	0	23.8µM	0	0
COc1ccc(C(C#N)=C2C=CC(=NO)C=C2)cc1	0	0	?	27µM	?	?
COc1cc(/C=C/C(=O)c2ccc(C)c([N+](=O)[O-])c2)cc(OC)c1O	0	0	?	0	0	0
O=C(c1ccc(-n2cnnn2)cc1)N1CCOCC1	0	0	0	0	0	0
CCOC(=O)c1c(NS(=O)(=O)c2cccc(OC)c2)sc2c1CCC2	0	0	0	?	16µM	0
O=c1[nH]c2c(cc1CNCCN1CCOCC1)c(-c1cccc(F)c1)nn2-c1ccccc1	0	0	-	-	0	-
COc1ccc(OCC(=O)Nc2c(C(=O)N3CCN(C)CC3)oc3ccccc23)cc1	0	0	0	29.9µM	-	0
O=C(NCc1cccnc1)C1CCC(c2ccc(Cl)cc2)CC1 (stereo unspecified)	0	0	0	0	0	0
Cc1cc(C)nc(NNC(=O)NC2CCCCC2)n1	0	0	?	26.7µM	0	0
COC(=O)c1c(/N=C/N(C)C)sc2c1CCN(c1ncc(C(F)(F)F)cc1Cl)C2	0	10µM	0	0	0	0
CC1=C(C(=O)N(C(C)C)C(C)C)CC(CC(=O)NCc2cccs2)C(=O)N1Cc1ccccc1 (stereo unspecified)	-	-	-	0	-	0
COc1cc(/C=C/C(=O)OCC(=O)Nc2c(C)n(C)n(-c3ccccc3)c2=O)cc(OC)c1OC	0	0	0	0	-	0
Cc1ccccc1S(=O)(=O)N1C(c2ccc(Cl)cc2)CC=C(C(=O)O)C1c1cccc(Cl)c1 (stereo unspecified)	-	-	-	27µM	-	-
Cc1ccc2nc(-c3ccccn3)[nH]c2c1	0	0	0	0	0	0
O=C(CCc1nc2ccccc2c(=O)[nH]1)Nc1ccccc1N1CCCCC1	-	-	-	0	-	0
Cc1cccc(N2CCN(S(=O)(=O)c3ccc4c(c3)NC(=O)CS4)CC2)c1C	0	0	0	27µM	-	0
O=C(O)c1cc(N(Cc2ccccc2O)Cc2cc(O)ccc2O)ccc1O	?	-	50.1µM	-	-	-
CN(C)CC[C@@](O)(c1ccccc1)c1ccccc1Cl	0	-	0	-	-	0
O=C(O)c1cccc(NC(=S)N/N=C/c2ccccc2OCc2cccc(Br)c2)c1	?	0	?	?	0	0
CN1CCN(C(c2cccnc2)c2ccc3cccnc3c2O)CC1 (stereo unspecified)	0	0	0	18.9µM	0	0
Oc1ccccc1C=NN=Cc1c(O)ccc2ccccc12	-	-	0	0	-	0
CCN(Cc1ccncc1)C(=O)c1cc(COc2c(F)cccc2F)on1	0	0	?	30µM	-	0
CC1=NN(c2ccc(C)cc2)C(=O)/C1=C\C=C\c1ccccc1	0	-	79µM	0	0	0
CC1(C)[C@@H](O)CC[C@]2(C)C3C(O)C=C4[C@H]5C[C@@](C)(CO)CC[C@]5(C)CC[C@]4(C)[C@]3(C)CC[C@@H]12 (stereo partly specified)	0	11.2µM	0	0	0	0
CCS(=O)(=O)N1CCC(C(=O)NCc2cccnc2)CC1	0	0	0	0	0	0
COc1ccc(C(=O)/C=C/c2ccccc2)c(OC)c1	0	0	0	0	0	0
O=C(CCN1CCN(c2ccccc2)CC1)N/N=C/c1ccc(O)c(O)c1O	0	0	0	10.6µM	?	?
O=C(NCc1c(O)ccc2ccccc12)c1ccccc1	0	0	0	0	0	0
